# The source made the active and inactive calls. Unless noted, how the calls were made is not given here.
# Key:
# [1] = system: Wnt5a (protein binding on small-molecule microarray); experiment: Wnt5a binders on small-molecule microarray, primary screen, biophysical, 635/667 nm fluorescence (AID 1142); settings: 635 nm fluorescence, higher = more signal;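 further: fluorescence read at 667 nm with signal to noise per printed feature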
# [2] = cell viability in Huh7 cells, primary screen, cytotoxicity control for HCV replication inhibitor project, CellTiter-Glo luminescence, basal, 48 h (AID 1143); settings: Huh7 HCV replicon, higher = more signal, called active from +8 up or from −8 down;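 further: Huh7 hepatoma cells carrying a hepatitis C replication reporter with no stimulus; test concentration not given here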
# [3] = P. aeruginosa biofilm formation inhibitors, primary screen, PAO1 strain, BacTiter-Glo luminescence, LB-PBS (AID 1144); settings: 12 h, higher = more signal
# [4] = CREB reporter modulators without forskolin, primary screen, cell-based, PC12, CRE-LacZ reporter, unstimulated (AID 1145); settings: no forskolin, luminescence, 4.5 h, higher = more signal, called active from +8 up or from −8 down
# [5] = CREB reporter modulators under forskolin, primary screen, cell-based, PC12, CRE-LacZ reporter, forskolin-stimulated (AID 1146); settings: luminescence, 4.5 h, higher = more signal, called active from +8 up or from −8 down;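 further: PC12 cells with 6xCRE LacZ reporter stimulated by forskolin 10 µM; beta-galactosidase reporter signal reflecting CREB driven transcription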
# [6] = biological target: Streptavidin (Streptomyces avidinii) (UniProt P22629); experiment: streptavidin binders on small-molecule microarray, primary screen, artefact control for SMM compound annotation, biophysical, 635/667 nm fluorescence (AID 1147); settings: streptavidin binding, higher = more signal;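 further: signal reflects streptavidin binding to arrayed compounds as a control protein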
# Streptavidin (Streptomyces avidinii), sequence (P22629 whole entry, looked up): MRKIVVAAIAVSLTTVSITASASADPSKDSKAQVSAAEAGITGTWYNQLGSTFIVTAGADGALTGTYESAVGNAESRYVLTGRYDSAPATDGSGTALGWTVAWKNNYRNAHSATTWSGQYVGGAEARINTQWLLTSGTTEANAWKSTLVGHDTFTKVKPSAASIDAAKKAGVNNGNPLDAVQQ
# [7] = small-molecule binders of probe aInhba, primary screen, biochemical, small-molecule microarray, 635/667 nm fluorescence (AID 1148); settings: higher = more signal;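 further: score merges 667nm spot fluorescence with signal-to-noise for antibody binding to printed compounds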
# Torsin-1A (Homo sapiens) [8] = biological target: Torsin-1A (Homo sapiens) (UniProt O14656); experiment: torsin A binders from cell lysate, primary screen, small-molecule microarray, wild-type, 635/667 nm (AID 1149); settings: COS7 hTOR1A-WT lysate, 635 nm fluorescence, higher = more signal
# Torsin-1A (Homo sapiens), sequence (O14656 whole entry, looked up): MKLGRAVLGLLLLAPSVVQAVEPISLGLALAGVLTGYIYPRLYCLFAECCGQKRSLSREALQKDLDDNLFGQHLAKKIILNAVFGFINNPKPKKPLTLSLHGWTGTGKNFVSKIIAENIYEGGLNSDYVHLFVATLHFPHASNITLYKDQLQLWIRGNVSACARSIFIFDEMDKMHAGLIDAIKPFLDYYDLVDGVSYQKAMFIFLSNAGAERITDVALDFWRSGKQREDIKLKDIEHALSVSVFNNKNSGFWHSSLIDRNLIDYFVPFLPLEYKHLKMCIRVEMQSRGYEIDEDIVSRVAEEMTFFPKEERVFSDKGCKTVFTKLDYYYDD
# Torsin-1A (Homo sapiens) [9] = biological target: Torsin-1A (Homo sapiens) (UniProt O14656); experiment: small-molecule binders of mutant TOR1A in lysate, primary screen, cell lysate, small-molecule microarray, COS7 lysate, 635/667 nm fluorescence (AID 1150); settings: COS7 hTOR1A mutant lysate, 635 nm fluorescence, higher = more signal;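 further: score pools 667 nm emission and signal to noise measuring lysate protein binding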
# [10] = system: Sonic hedgehog protein (Shh); experiment: small-molecule binders of Shh protein, primary screen, biochemical, small-molecule microarray, 635/667 nm fluorescence (AID 1151); settings: small-molecule microarray binding, 635 nm fluorescence; higher = more signal;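 further: Shh protein binding to compounds spotted on small-molecule microarray slides; score combines spot fluorescence intensity with signal-to-noise across triplicate slides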
Structure (SMILES),composite z-score [1],z-score [2],z-score [3],z-score [4],z-score [5],composite z-score [6],composite z-score [7],composite z-score (Torsin-1A (Homo sapiens) [8]),composite z-score (Torsin-1A (Homo sapiens) [9]),composite z-score [10]
C#C[C@@H](CC)O[Si](C#Cc1ccc(Oc2ccccc2)cc1)(C(C)C)C(C)C,0.142,-0.533 (inactive),0.159 (inactive),-0.738 (inactive),0.0319 (inactive),-0.149,-0.0736,0.293,0.321,0.486
COc1ccccc1CN1C(=O)c2ccccc2[C@@]2(Cc3ccccc3N(C(C)C)C2=O)[C@@H]1c1ccc(CO)cc1,-0.458,-1.84 (inactive),-0.205 (inactive),-0.179 (inactive),-0.335 (inactive),-0.213,-0.0695,-1.25,0.373,-0.147
CC1CC/C=C\[C@H]2OC34C=CCN(Cn5nnc6ccccc65)C(=O)[C@H]3N(CCO)C(=O)[C@@H]4C2C(=O)O1 (stereo not given in full),-0.335,-2.74 (inactive),-2.49 (inactive),-1.44 (inactive),-1.01 (inactive),-0.923,-0.0719,2.73,2.11,-0.0981
CCCCCN1CC=CC23O[C@@H]4C=CCOC(=O)[C@@H]4[C@H]2C(=O)N(CCCCCCO)[C@@H]3C1=O (stereo not given in full),-0.485,0.0442 (inactive),0.851 (inactive),-0.342 (inactive),0.124 (inactive),-0.976,-0.15,-1.78,-0.966,-0.837
CC(CCN1CCc2nc(-c3ccccc3)c(-c3ccccc3)cc2C1)=NO[C@@H](C)c1cn([C@H](CO)Cc2ccccc2)nn1,-0.107,-0.802 (inactive),-0.414 (inactive),0.573 (inactive),-0.795 (inactive),0.52,0.0131,1.62,0.482,1.25
CC(C)CON=C1C[C@@H](O)[C@@H](O)[C@@H]2[C@@H]3C(=O)N([C@@H](C)c4ccccc4)C(=O)[C@@H]3CC[C@H]12,0.257,-0.544 (inactive),1.98 (inactive),-0.383 (inactive),-0.0095 (inactive),0.528,0.168,0.466,0.477,1.58
CCOC(=O)CCN1C(=O)[C@H]2[C@H]3[C@H](O)[C@H](O)CC(=NNC(=O)OCc4ccc(OC)cc4)[C@@H]3CC[C@H]2C1=O,-0.109,-0.284 (inactive),0.5 (inactive),0.957 (inactive),-0.254 (inactive),0.922,-0.195,-0.0239,0.0335,0.741
CC(C)NC(=O)[C@@]1(c2ccc([N+](=O)[O-])cc2)CC(=O)N(CC23CC4CC(CC(C4)C2)C3)[C@@H]1c1ccc(CO)cc1I,0.492,-5.69 (inactive),0.017 (inactive),0.531 (inactive),0.0456 (inactive),0.131,0.0435,0.484,0.369,0.746
C=CC[C@]1(C(=O)NCc2ccccc2)N=C(c2ccc(OCCCO)cc2)O[C@H]1c1ccccc1,-0.2,-4.19 (inactive),-0.71 (inactive),0.848 (inactive),1.34 (inactive),-0.134,-0.003,1.04,1.39,-0.872
O=C(NN=C1C[C@@H](O)[C@@H](O)[C@@H]2[C@@H]3C(=O)N(c4cccc(Oc5ccccc5)c4)C(=O)[C@@H]3CC[C@@H]12)OCc1ccccc1,-0.0255,-0.033 (inactive),-0.0198 (inactive),1.6 (inactive),-0.227 (inactive),0.504,-0.183,0.212,0.31,-0.376
CCOC(=O)NN=C1C[C@@H](O)[C@@H](O)[C@@H]2[C@@H]3C(=O)N(C[C@@H]4CCCO4)C(=O)[C@@H]3CC[C@@H]12,-0.0127,0.0688 (inactive),0.139 (inactive),-0.658 (inactive),0.75 (inactive),0.293,-0.0933,0.298,0.76,0.111
COc1ccc(O[C@H]2C=C[C@@H](c3ccccc3)O[C@@H]2COC(=O)CCC(C)=NO[C@@H](C)c2cc(-c3c(C)cc(C)cc3C)no2)cc1,-0.61,-0.961 (inactive),-0.587 (inactive),-0.315 (inactive),0.65 (inactive),-0.987,-0.295,-1.29,-1.04,0.224
CC(C)(C)OC(=O)CC[C@]1(C(=O)NCc2ccccc2)N=C(c2ccc(OCCCO)cc2)O[C@H]1c1ccccc1,1.01,-3.16 (inactive),-1.77 (inactive),0.699 (inactive),-1.23 (inactive),1.58,0.347,0.712,1.11,-0.349
COC(=O)[C@@H]1N=C(c2ccc(OCCCO)cc2)O[C@@H]1c1ccccc1N=[N+]=[N-],0.122,-2.72 (inactive),-0.943 (inactive),1.7 (inactive),-0.826 (inactive),0.937,0.168,0.131,0.51,-0.0259
C[C@H](c1ccccc1)N1C(=O)[C@H]2[C@H]3[C@H](O)[C@H](O)CC(=O)[C@@H]3CC[C@H]2C1=O,0.507,-1.37 (inactive),0.00143 (inactive),-0.885 (inactive),-0.997 (inactive),0.239,-0.0059,0.458,0.208,0.694
COC(=O)CC1OC1[C@H](C)[C@@H](OC)C(C)C (stereo not given in full),-0.0087,-0.229 (inactive),-0.183 (inactive),1.47 (inactive),-0.213 (inactive),-0.329,-0.0963,0.436,0.0299,0.813
COc1ccccc1CN1C(=O)c2ccccc2[C@@H](C(=O)NCC(F)(F)F)[C@@H]1c1ccc(CO)cc1,0.324,-1.92 (inactive),-1.6 (inactive),0.504 (inactive),-1.28 (inactive),0.299,0.16,0.156,0.336,1.92
COc1ccc(OC[C@H]2Cc3c(-c4ccccc4)nc4c(c3CO2)CN(CCOc2ccccc2)CC4)cc1,0.133,-3.41 (inactive),-1.27 (inactive),5.99 (inactive),-1.02 (inactive),0.633,0.109,0.086,0.534,1.37
CO[C@@H]1COC(=O)CCC[C@@H](C)[C@H](OC)COC(=O)[C@H](Cc2ccccc2)NC(=O)CC=C[C@H]1C,-0.706,-1.08 (inactive),-0.894 (inactive),0.0897 (inactive),1.18 (inactive),-0.431,-0.159,1.34,-0.0271,1.99
O=C1[C@H]2[C@H]3[C@H](O)[C@H](O)CC(=NO[C@@H]4O[C@H](CO)[C@@H](O)[C@H](O)[C@H]4O)[C@H]3CC[C@H]2C(=O)N1Cc1ccc2c(c1)OCO2,-0.228,-0.402 (inactive),1.58 (inactive),0.525 (inactive),-0.576 (inactive),0.595,-0.0719,0.838,0.181,-0.928
CC(=O)OC[C@H]1O[C@H](CCON=C(C)CCN2CCc3nc(-c4ccccc4)c(-c4ccccc4)cc3C2)C=C[C@@H]1OC(C)=O,-0.192,-1.04 (inactive),0.23 (inactive),4.88 (inactive),0.0929 (inactive),0.316,0.156,0.0622,0.407,0.287
COC(=O)[C@H](C)NC(=O)CCC1CC(OC(=O)NCc2cccc3ccccc23)CC2(CCCC(COC(=O)NCCc3ccc(Cl)cc3)O2)O1 (stereo not given in full),-0.173,-0.006 (inactive),-0.494 (inactive),0.2 (inactive),0.45 (inactive),0.558,-0.152,0.405,0.353,0.569
CCOC(=O)[C@H](Cc1ccccc1)NC(=O)CCC1CC(OC(=O)NCc2ccc3c(c2)OCO3)CC2(CCCC(COC(=O)NCc3cccc(C(F)(F)F)c3)O2)O1 (stereo not given in full),-0.0271,-2.72 (inactive),-0.518 (inactive),-0.618 (inactive),-0.0205 (inactive),0.0284,0.0448,0.0337,0.134,1.17
